Compound activity (PubChem)
Sfp inh = blocks B. subtilis Sfp PPTase activity. Biochemical Sfp PPTase activity, qHTS. 310,000 tested, 3.5% active. Potency, µM, for inactives: largest response in the series, negative = inhibition, usual class: inhibitors. Q9F4F7;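 further: the enzyme is Sfp with the accession as filed and its product quenches rhodamine fluorescence; 0% = enzyme reaction without inhibitor and -100% = no enzyme wells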
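Compounds were incubated with enzyme (final 15 nM) for 15 min at room temperature before substrate addition started the reaction. Fluorescence at 525 nm excitation, 598 nm emission was recorded immediately and after 30 minutes.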
L3MBTL1 block = blocks human L3MBTL1. Q9Y468. AlphaScreen L3MBTL1–H3K9me1 peptide binding. Potency, µM (doses to about 57.1 µM), without a hit: at the highest dose activity, negative = inhibition, usual class: inhibitors. 230,000 tested, 0.66% active; further: on the % scale 0 is the no-effect control and ±100 the full control effect; nearly all actives have a fitted effect of over 60% in size
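First, the protein-peptide complex forms for 30 min at room temperature (L3MBTL1 50 nM, biotinylated H3K9me1 peptide 75 nM). Next, compounds are pin-transferred and incubated 30 min. Finally, AlphaScreen beads are added and read after 30 min.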
G9a inh = inhibitors of human histone lysine methyltransferase G9a; Q96KQ7; Potency, µM (titrated, usually from 102 µM), without a hit: at the top dose activity, negative = inhibition, actives largely listed as inhibitors; 350,000 tested, 8.8% active; G9a H3K9 monomethylation, AlphaScreen, 2 h; further: on the % scale 0 is the no-effect control and ±100 the full control effect; nearly all actives have a fitted effect of over 75% in size
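Step 1: enzyme (final 20 nM) with compound, 15 min RT. Step 2: substrate peptide 500 nM and SAM 20 uM, 2 h RT. Step 3: anti-H3K9me1 antibody and AlphaScreen beads, 10 min, then plate read.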
HP1b binding inh = HP1-beta chromodomain-methylated histone interaction inhibition; 390,000 tested, 0.56% active; AlphaScreen HP1-beta / biotin-H3K9me3 peptide binding; P83916; Potency, µM (highest dose often 114 µM), for the others: at the top dose activity change, negative = inhibition, actives largely listed as inhibitors; further: nearly all actives have a fitted effect of over 70% in size
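HP1-beta protein (50 nM final) preincubated 30 min at room temperature with biotinylated H3(1-18)K9me3 peptide (50 nM) in PBS pH 7.4, 0.01% Tween-20, then compound added for 30 min. AlphaScreen streptavidin donor/nickel chelate acceptor beads (10 ug/mL final), 30 min dark, luminescence read.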
JMJD2A Tudor inh = inhibitors of human JMJD2A Tudor domain | AlphaScreen JMJD2A-Tudor / H3K4me3 peptide binding | AID 504339 | Potency, µM (highest dose often 114 µM), inactives show at the highest dose activity change, negative = inhibition, hits mostly inhibitors | O75164 | 390,000 tested, 4.4% active; further: on the % scale 0 is the no-effect control and ±100 the full control effect; nearly all actives have a fitted effect of over 50% in size
BAZ2B inh = blocks human BAZ2B; Q9UIF8; AlphaScreen BAZ2B-H3K14Ac peptide displacement; Potency, µM (titrated, usually from 114 µM), for inactives: at the highest dose activity change, negative = inhibition, usual class: inhibitors; 360,000 tested, 4.4% active; AID 504333; further: on the % scale 0 is the no-effect control and ±100 the full control effect; nearly all actives have a fitted effect of over 60% in size
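Protein-peptide AlphaScreen: BAZ2B 50 nM, b-H3K14Ac 50 nM, 1x PBS pH 7.4 + 0.01% Tween-20. Preincubation 30 min RT; cpd 30 min RT (top 110 uM); beads 20 min RT, light-protected.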
Starred values were filed as active, the others as inactive; [ ] = another dose, or the depositor's remark. Rows were chosen to be rich in hits. Some 12% of all compounds tested hit in one or more screens of this group. The call rests on the fitted dose curve; in most records, active means well fitted curve in the direction sought with a large enough effect; inconclusive means small, poorly fitted or top-dose-only effect, or another doubt; inactive means no such curve, though single readings can be large; an effect the other way counts as inactive or inconclusive. Potency means the concentration at half of the fitted maximal effect.

Screening Cc1sc2ccccc2[n+]1CC(=O)c1ccccc1 returned Sfp inh inconclusive, L3MBTL1 block 3%, G9a inh 10µM*, HP1b binding inh -7%, JMJD2A Tudor inh inconclusive and BAZ2B inh inconclusive.
For C=CCNCCOCCOc1ccc(C)cc1Br the results were Sfp inh -18%, L3MBTL1 block 5%, G9a inh 3.2µM*, HP1b binding inh inconclusive, JMJD2A Tudor inh 5µM* and BAZ2B inh 56µM*.
`Cc1cccc(-n2c(C)cc(/C=N\NC(=O)c3ccco3)c2C)c1` gave Sfp inh 7%, L3MBTL1 block -7%, G9a inh 45µM*, HP1b binding inh -9%, JMJD2A Tudor inh -30% and BAZ2B inh inconclusive.
CS(=O)(=O)Nc1ccc(C2=NN(C(=O)c3ccco3)C(c3ccccc3F)C2)cc1 (stereo unspecified) was read as Sfp inh -13%, G9a inh 50µM*, HP1b binding inh 23% and JMJD2A Tudor inh -22%.
O=C(NCCN1CCOCC1)c1cc([N+](=O)[O-])ccc1Cl was read as Sfp inh 8%, L3MBTL1 block 0%, G9a inh 56µM*, HP1b binding inh 58%, JMJD2A Tudor inh 0% and BAZ2B inh inconclusive.
Screening COc1ccc(NC(=O)[C@@H](NS(=O)(=O)c2cccc(Cl)c2)C(C)C)cc1S(=O)(=O)N1CCOCC1 returned L3MBTL1 block 1%, HP1b binding inh 3% and JMJD2A Tudor inh -17%.
COc1ccccc1NC(C)=O was read as Sfp inh 12%, L3MBTL1 block -3%, G9a inh 7%[59 µM], HP1b binding inh -1% and JMJD2A Tudor inh -8%[11.4 µM].
Screening CC(Oc1cccc(Cl)c1)C(=O)Nc1nc(-c2ccccn2)cs1 (stereo unspecified) returned L3MBTL1 block -11%, G9a inh 32µM*, HP1b binding inh 51%, JMJD2A Tudor inh 50µM* and BAZ2B inh 56µM*.
For Cc1ccc(OCC(O)CNC2CCCC2)c(C)c1 (stereo unspecified) the results were Sfp inh -4%, L3MBTL1 block 5%, HP1b binding inh 13%, JMJD2A Tudor inh -18% and BAZ2B inh 2%.
For CN(C)S(=O)(=O)c1ccc(C(=O)Nc2nnc(-c3ccco3)o2)cc1 the results were Sfp inh -19%, G9a inh -4%, HP1b binding inh 11%, JMJD2A Tudor inh 89µM* and BAZ2B inh 79µM*.
Screening CN1CCC(N(C)S(=O)(=O)c2ccc(NC(=O)COc3ccc([N+](=O)[O-])cc3)cc2)CC1 returned L3MBTL1 block -14%, G9a inh 13µM*, HP1b binding inh 24%, JMJD2A Tudor inh -11% and BAZ2B inh inconclusive.
COc1ccc(O[C@H]2C=C[C@@H](c3ccccc3)O[C@H]2COC(=O)CC/C(C)=N\O[C@@H](C)c2cn([C@H](CO)Cc3ccccc3)nn2)cc1 was read as Sfp inh 23%.
`Cc1cc(C)n2c(Br)c(CN3CCCC(C)C3)nc2n1` (stereo unspecified) gave Sfp inh 9%, L3MBTL1 block -17%, G9a inh 5%, HP1b binding inh 39%, JMJD2A Tudor inh 0% and BAZ2B inh -15%.
Screening COc1ccc(-c2sc(Nc3ccccc3)n[n+]2-c2ccc(F)cc2)cc1Br returned Sfp inh 15%, L3MBTL1 block -3%, G9a inh inconclusive, HP1b binding inh 7%, JMJD2A Tudor inh inconclusive and BAZ2B inh -12%.
For O=C(NC1CCCCCC1)c1cc(-c2ccccn2)nc2ccccc12 the results were Sfp inh -5%, L3MBTL1 block -6%, G9a inh -12%, HP1b binding inh 19%, JMJD2A Tudor inh -12% and BAZ2B inh -13%.
`Cc1cc(Cl)c(OCCOCCN2CCN(C)CC2)c(Br)c1` gave Sfp inh inconclusive, L3MBTL1 block -3%, G9a inh inconclusive, HP1b binding inh inconclusive, JMJD2A Tudor inh 7.9µM* and BAZ2B inh 50µM*.
CCC1(C)Nc2ccccc2C(=O)N1O (stereo unspecified) was read as Sfp inh -8%, L3MBTL1 block 1%, G9a inh 50µM*, HP1b binding inh 5%, JMJD2A Tudor inh inconclusive and BAZ2B inh -10%.
`CC(=O)c1ccc(NC(=O)CN2C(=O)/C(=C/C(C)=C/c3ccccc3)SC2=S)cc1` gave Sfp inh 2%, L3MBTL1 block 2%, G9a inh -3%[59 µM], HP1b binding inh -7%, JMJD2A Tudor inh -28% and BAZ2B inh -12%.
Screening Cn1c(CCNC(=O)c2ccco2)nc2cc(NC(=O)c3ccccc3)ccc21 returned Sfp inh 10%, G9a inh -36%, HP1b binding inh 50%, JMJD2A Tudor inh -8% and BAZ2B inh inconclusive.
O=C(NCc1cccs1)c1cc(S(=O)(=O)N2CCOCC2)ccc1N1CCCC1 was read as L3MBTL1 block 3%, G9a inh -5%[2.33 µM], HP1b binding inh 15%, JMJD2A Tudor inh -12% and BAZ2B inh 9%.
`COc1ccccc1CN1CC[C@@]2(CCCN(S(=O)(=O)c3ccccc3)C2)C1` gave Sfp inh 22% and G9a inh -4%[12.7 µM].
For CCNc1ncc2nc(-c3cc(F)cc(F)c3)c(=O)n(C)c2n1 the results were Sfp inh 10% and G9a inh 11%[0.501 µM].
COc1ccc(N=C2NN=C(c3ccc4c(c3)OCCO4)CS2)cc1 was read as Sfp inh inconclusive, G9a inh 45µM*, HP1b binding inh inconclusive, JMJD2A Tudor inh inconclusive and BAZ2B inh inconclusive.
For Cc1ccc(NS(=O)(=O)c2cc3c(cc2Cl)CCC(=O)N3)cc1Cl the results were JMJD2A Tudor inh 5%.
Screening CC1=CCC(/C=N\Nc2nnc3c(n2)[nH]c2ccccc23)CC1 (stereo unspecified) returned Sfp inh -17%, L3MBTL1 block -6%, G9a inh -8%[59 µM] and BAZ2B inh 50µM*.
O=C(CCC(=O)N(CC(=O)NC1CCCC1)Cc1ccccc1Cl)Nc1nccs1 was read as Sfp inh 14%, G9a inh -8%[59 µM], HP1b binding inh 0%, JMJD2A Tudor inh -12% and BAZ2B inh 2%.
Cc1cc(C(=O)COC(=O)c2n[nH]c(=O)c3ccccc23)c(C)n1C was read as L3MBTL1 block -9%, G9a inh inconclusive, HP1b binding inh 15%, JMJD2A Tudor inh -25% and BAZ2B inh 4%.
